Data published in the supplement of paper PMC10849652.
Targets with a hit are over-represented here; the source holds about 7,900 in all. About 0.6% of all pairs of compound and target were hits.

The targets below were run with C1=CC(=C(C=C1Cl)C2=NC3=NC=CN=C3C(=N2)NC4=CC=NC=C4)F (assay: log2 fold change, soluble protein after heating vs DMSO (PISA); higher = thermal stabilisation; K562 cells, 10 uM, 30 min; active = over 0.2 and 3.5 SD of the protein, either way, in both replicates (recomputed)).
In short: (§1)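 Soluble protein was defined as the supernatant after 21,000xg for 90 min. It came from K562 cells at 2×10^6 cells/mL given 10 μM compound for 30 min, heated in aliquots for 3 min across 48°C-58°C, pooled, and extracted in PBS with 0.5% NP-40 at 4°C, and was quantified by TMTpro 16plex LC-MS/MS with equalised channel sums. Thermal stability against control samples, from duplicates, is reported as log2 fold change.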

Sequence of UniProt Q99758 (Q99758 whole entry, looked up): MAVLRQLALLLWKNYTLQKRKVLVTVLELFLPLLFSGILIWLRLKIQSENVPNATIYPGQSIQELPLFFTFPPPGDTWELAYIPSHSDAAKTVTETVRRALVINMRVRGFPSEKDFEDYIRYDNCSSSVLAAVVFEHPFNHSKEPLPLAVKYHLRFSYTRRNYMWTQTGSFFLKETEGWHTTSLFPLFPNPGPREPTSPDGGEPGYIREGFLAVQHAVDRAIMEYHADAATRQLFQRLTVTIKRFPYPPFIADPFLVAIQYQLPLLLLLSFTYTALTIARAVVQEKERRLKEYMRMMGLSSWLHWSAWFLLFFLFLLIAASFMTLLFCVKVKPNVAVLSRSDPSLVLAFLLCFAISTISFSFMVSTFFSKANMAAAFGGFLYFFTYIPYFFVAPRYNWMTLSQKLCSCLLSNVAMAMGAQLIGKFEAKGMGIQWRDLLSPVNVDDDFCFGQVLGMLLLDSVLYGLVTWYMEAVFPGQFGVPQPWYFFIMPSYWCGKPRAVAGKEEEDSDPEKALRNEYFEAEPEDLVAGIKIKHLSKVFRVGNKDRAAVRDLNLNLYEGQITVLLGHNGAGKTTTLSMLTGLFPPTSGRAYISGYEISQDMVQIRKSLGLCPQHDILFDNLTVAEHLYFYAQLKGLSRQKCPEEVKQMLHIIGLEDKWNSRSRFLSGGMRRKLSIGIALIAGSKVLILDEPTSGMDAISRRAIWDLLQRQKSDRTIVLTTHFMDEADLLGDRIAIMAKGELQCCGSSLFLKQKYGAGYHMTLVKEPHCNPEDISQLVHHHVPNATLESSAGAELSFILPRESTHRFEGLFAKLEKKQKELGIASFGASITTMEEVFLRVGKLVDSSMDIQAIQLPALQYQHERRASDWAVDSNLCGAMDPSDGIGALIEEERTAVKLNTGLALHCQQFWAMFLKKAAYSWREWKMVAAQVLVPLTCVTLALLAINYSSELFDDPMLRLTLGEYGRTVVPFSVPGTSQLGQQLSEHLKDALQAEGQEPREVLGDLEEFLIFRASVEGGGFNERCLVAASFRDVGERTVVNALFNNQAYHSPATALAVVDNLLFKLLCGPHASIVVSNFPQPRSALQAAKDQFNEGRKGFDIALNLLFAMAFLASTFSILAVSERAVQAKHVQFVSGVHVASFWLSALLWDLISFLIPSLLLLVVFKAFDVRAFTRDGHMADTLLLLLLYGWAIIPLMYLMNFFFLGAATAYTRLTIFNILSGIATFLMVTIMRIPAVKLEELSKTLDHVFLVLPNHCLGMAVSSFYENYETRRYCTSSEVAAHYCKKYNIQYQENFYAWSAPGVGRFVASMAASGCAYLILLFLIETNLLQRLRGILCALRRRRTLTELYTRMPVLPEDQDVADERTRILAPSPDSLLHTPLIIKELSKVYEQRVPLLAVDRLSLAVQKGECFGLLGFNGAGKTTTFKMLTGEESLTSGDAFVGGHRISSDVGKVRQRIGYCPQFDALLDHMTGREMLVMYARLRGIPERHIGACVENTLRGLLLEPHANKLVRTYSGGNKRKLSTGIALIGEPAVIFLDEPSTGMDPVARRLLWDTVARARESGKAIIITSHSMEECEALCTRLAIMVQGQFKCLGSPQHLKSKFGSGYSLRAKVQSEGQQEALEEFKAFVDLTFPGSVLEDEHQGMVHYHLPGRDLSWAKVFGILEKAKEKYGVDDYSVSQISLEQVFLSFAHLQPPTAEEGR
Sequence of UniProt Q8N6T3 (Q8N6T3 whole entry, looked up): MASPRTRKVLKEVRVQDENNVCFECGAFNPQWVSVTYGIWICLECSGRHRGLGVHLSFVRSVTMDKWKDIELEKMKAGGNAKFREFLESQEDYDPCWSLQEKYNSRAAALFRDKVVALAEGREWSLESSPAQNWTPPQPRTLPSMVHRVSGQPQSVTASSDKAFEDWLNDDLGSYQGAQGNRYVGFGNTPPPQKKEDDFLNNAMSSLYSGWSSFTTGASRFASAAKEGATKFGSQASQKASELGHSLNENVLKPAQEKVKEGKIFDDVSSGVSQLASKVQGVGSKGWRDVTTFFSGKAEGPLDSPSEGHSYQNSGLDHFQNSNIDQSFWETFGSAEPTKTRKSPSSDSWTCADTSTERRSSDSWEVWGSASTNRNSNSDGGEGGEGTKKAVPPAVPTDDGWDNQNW
Sequence of UniProt P35611 (P35611 whole entry, looked up): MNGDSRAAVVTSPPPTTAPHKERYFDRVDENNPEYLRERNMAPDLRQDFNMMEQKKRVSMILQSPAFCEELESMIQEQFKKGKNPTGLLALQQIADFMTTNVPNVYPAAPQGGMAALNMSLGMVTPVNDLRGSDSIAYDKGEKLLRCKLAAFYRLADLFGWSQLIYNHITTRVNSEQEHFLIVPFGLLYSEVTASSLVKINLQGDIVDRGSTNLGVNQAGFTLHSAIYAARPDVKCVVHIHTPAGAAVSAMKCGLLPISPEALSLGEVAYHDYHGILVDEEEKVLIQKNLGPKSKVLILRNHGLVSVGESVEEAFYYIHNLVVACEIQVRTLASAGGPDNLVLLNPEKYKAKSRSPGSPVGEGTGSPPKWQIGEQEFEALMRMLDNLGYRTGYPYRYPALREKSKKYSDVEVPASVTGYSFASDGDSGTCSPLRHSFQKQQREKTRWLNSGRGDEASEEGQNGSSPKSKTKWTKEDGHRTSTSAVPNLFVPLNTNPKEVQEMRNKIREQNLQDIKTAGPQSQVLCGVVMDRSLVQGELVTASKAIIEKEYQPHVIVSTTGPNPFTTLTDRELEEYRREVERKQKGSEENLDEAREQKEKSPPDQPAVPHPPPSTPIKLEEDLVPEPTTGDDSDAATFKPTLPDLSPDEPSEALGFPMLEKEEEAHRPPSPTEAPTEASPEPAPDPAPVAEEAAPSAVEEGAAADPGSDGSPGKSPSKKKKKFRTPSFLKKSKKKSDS
Sequence of UniProt O43861 (O43861 whole entry, looked up): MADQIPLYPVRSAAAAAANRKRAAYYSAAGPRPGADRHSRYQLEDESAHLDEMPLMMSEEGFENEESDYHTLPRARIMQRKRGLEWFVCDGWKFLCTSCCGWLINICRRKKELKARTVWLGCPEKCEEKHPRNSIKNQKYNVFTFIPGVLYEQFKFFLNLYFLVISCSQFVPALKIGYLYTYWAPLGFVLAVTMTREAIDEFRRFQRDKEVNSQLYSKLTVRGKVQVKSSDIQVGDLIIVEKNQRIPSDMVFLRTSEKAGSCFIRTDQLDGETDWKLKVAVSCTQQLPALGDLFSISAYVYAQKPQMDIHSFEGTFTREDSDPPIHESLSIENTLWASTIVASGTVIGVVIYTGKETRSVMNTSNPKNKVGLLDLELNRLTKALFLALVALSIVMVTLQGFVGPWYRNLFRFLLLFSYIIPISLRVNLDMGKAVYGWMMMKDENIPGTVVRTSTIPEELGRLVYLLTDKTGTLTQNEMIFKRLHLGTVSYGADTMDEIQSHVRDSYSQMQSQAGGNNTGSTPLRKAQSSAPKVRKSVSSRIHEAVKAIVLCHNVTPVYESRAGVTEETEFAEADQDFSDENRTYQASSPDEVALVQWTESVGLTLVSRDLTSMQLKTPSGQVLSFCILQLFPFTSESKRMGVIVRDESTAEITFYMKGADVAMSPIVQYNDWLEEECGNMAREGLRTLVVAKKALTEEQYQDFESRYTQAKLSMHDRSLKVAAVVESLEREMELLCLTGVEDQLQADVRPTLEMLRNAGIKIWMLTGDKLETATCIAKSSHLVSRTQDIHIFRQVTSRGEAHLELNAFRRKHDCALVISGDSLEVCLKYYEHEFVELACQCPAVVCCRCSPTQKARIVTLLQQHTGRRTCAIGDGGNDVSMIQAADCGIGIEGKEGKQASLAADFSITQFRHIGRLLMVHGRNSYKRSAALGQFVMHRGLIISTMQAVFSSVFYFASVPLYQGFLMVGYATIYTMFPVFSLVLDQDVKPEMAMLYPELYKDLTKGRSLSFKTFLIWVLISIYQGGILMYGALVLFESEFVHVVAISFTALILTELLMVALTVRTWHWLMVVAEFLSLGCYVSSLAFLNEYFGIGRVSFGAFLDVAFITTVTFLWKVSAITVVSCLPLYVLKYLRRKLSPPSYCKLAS
Sequence of UniProt Q9NWB6 (Q9NWB6 whole entry, looked up): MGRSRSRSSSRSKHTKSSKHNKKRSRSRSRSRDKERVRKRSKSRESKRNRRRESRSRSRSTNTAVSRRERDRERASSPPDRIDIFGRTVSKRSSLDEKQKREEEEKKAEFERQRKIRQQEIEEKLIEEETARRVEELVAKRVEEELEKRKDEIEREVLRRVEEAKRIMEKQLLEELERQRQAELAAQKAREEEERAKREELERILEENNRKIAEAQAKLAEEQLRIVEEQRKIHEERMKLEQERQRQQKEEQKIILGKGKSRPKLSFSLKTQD
Sequence of UniProt Q9Y312 (Q9Y312 whole entry, looked up): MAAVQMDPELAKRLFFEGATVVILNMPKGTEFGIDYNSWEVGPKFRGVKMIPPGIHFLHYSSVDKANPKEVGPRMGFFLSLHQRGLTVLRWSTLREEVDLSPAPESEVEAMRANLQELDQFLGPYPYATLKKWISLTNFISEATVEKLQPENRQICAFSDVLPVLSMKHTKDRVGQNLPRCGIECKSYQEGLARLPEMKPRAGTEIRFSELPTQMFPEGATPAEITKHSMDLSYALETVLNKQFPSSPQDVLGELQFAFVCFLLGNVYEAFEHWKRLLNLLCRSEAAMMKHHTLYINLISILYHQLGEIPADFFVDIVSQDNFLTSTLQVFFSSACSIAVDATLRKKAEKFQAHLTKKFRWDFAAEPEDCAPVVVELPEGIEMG
Sequence of UniProt Q10589 (Q10589 whole entry, looked up): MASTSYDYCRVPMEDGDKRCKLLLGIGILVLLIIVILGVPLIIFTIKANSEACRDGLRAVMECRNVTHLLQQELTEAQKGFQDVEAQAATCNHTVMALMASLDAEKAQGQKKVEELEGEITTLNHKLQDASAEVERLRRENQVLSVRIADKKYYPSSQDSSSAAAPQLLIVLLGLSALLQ
Sequence of UniProt P56211 (P56211 whole entry, looked up): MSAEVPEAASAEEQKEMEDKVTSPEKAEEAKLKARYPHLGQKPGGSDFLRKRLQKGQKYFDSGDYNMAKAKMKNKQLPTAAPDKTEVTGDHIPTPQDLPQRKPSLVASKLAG

log2 fold change, inactive:
ADD1 isoform 3 (UniProt P35611) -0.013, BOP1 (UniProt Q14137) -0.144, ATP9B (UniProt O43861) 0.01, ABCC5 (UniProt O15440) 0.064, BST2 (UniProt Q10589) -0.046, AKT2 (UniProt P31751) 0.094, ABCA3 (UniProt Q99758) 0.002, ALG3 (UniProt Q92685) 0.07, BCCIP isoform 2 (UniProt Q9P287) 0.027, ABHD16A (UniProt O95870) -0.048, AKAP8 (UniProt O43823) 0.074, ARGLU1 (UniProt Q9NWB6) -0.183, ARFGAP1 (UniProt Q8N6T3) 0.086, AAR2 (UniProt Q9Y312) -0.113

Each target was assayed with C1=CC(=CC=C1C2=NC3=C(N2)C=C(C=C3)C(=O)N)OC4=CC=C(C=C4)Cl in the same assay as above.
In short: as §1

log2 fold change, inactive:
ATP6V0A1 isoform 3 (UniProt Q93050) 0.061, ADPRHL2 (UniProt Q9NX46) 0.048, BUB1B isoform 3 (UniProt O60566) -0.031, ATP2A3 isoform 2 (UniProt Q93084) -0.002, ACIN1 (UniProt Q9UKV3) 0.006, AIP (UniProt O00170) -0.006, ATP1B3 (UniProt P54709) -0.019, ALDH9A1 (UniProt P49189) -0.077, ATP6V1C1 (UniProt P21283) -0.021, APPL1 (UniProt Q9UKG1) 0.012, AKAP8L (UniProt Q9ULX6) 0.026, ATP23 (UniProt Q9Y6H3) 0.033, ASNS (UniProt P08243) -0.015, ACTR1B (UniProt P42025) 0.041, ARPP19 (UniProt P56211) -0.032, ARHGAP1 (UniProt Q07960) 0.021, AGPAT3 isoform 3 (UniProt Q9NRZ7) -0.009, ATP13A2 (UniProt Q9NQ11) 0.096, ALDH6A1 (UniProt Q02252) -0.144, ATR (UniProt Q13535) 0.018, ARL2BP (UniProt Q9Y2Y0) -0.02, AUP1 (UniProt Q9Y679) 0.049, ADD1 isoform 3 (UniProt P35611) -0.022, BOP1 (UniProt Q14137) 0, ATP9B (UniProt O43861) -0.132, ABCC5 (UniProt O15440) -0.004, BST2 (UniProt Q10589) 0, AKT2 (UniProt P31751) 0.027, ABCA3 (UniProt Q99758) 0.057, ALG3 (UniProt Q92685) -0.081, BCCIP isoform 2 (UniProt Q9P287) 0.026, ABHD16A (UniProt O95870) 0.161, AKAP8 (UniProt O43823) 0.039, ARGLU1 (UniProt Q9NWB6) 0.115, ARFGAP1 (UniProt Q8N6T3) -0.072, AAR2 (UniProt Q9Y312) 0.057
